Assay outcomes (PubChem BioAssay)
G9a block – qHTS Assay for Inhibitors of Histone Lysine Methyltransferase G9a; Histone-lysine N-methyltransferase EHMT2 (Homo sapiens), Q96KQ7; G9a H3K9 monomethylation, AlphaScreen, 2 h; Potency, µM (highest dose often 102 µM), for the others: top-dose activity, negative = inhibition, usual class: inhibitors; 350,000 compounds, 8.8% hits; AID 504332, 2011; further: on the % scale 0 is the no-effect control and ±100 the full control effect; nearly all actives have a fitted effect of over 75% in size
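Step 1: enzyme (final 20 nM) with compound, 15 min RT. Step 2: substrate peptide 500 nM and SAM 20 uM, 2 h RT. Step 3: anti-H3K9me1 antibody and AlphaScreen beads, 10 min, then plate read.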
L3MBTL1 block – qHTS Assay for the Inhibitors of L3MBTL1; AID 485360, 2010; Lethal(3)malignant brain tumor-like protein 1 (Homo sapiens), Q9Y468; 230,000 compounds, 0.66% hits; AlphaScreen L3MBTL1–H3K9me1 peptide binding; Potency, µM (doses to about 57.1 µM), for the others: at the top dose activity, negative = inhibition, most hits filed as inhibitors; further: on the % scale 0 is the no-effect control and ±100 the full control effect; nearly all actives have a fitted effect of over 60% in size
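Displacement of a biotinylated histone H3(1-15) peptide monomethylated at Lys9 (75 nM) from L3MBTL1 (50 nM) was measured by AlphaScreen after a 30 min room-temperature compound incubation; cefsulodin titration served as intraplate control.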
Sfp PPTase inh – qHTS Assay for Inhibitors of Bacillus subtilis Sfp phosphopantetheinyl transferase (PPTase); 4'-phosphopantetheinyl transferase ffp (Bacillus subtilis), Q9F4F7; Biochemical Sfp PPTase activity, qHTS; Potency, µM, without a hit: largest response in the series, negative = inhibition, actives largely listed as inhibitors; 310,000 compounds, 3.5% hits; AID 1490, 2009;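 further: the enzyme is Sfp with the accession as filed and its product quenches rhodamine fluorescence; 0% = enzyme reaction without inhibitor and -100% = no enzyme wells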
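Fluorescence-quenching assay: 15 nM Sfp-PPTase preincubated 15 min at room temperature with compound, then 5 uM rhodamine-CoA and 12.5 uM BHQ-2-labelled YbbR peptide added. Fluorescence (ex 525/em 598 nm) read at start and after 30 min; difference gives rate.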
JMJD2A Tudor inh – qHTS Assay for Inhibitors of JMJD2A-Tudor Domain | AlphaScreen JMJD2A-Tudor / H3K4me3 peptide binding | AID 504339, 2011 | 390,000 compounds, 4.4% hits | Potency, µM (highest dose often 114 µM), for inactives: at the highest dose activity change, negative = inhibition, actives largely listed as inhibitors; further: on the % scale 0 is the no-effect control and ±100 the full control effect; nearly all actives have a fitted effect of over 50% in size
Target sequence (O75164 whole entry, looked up, the tested form may be a part): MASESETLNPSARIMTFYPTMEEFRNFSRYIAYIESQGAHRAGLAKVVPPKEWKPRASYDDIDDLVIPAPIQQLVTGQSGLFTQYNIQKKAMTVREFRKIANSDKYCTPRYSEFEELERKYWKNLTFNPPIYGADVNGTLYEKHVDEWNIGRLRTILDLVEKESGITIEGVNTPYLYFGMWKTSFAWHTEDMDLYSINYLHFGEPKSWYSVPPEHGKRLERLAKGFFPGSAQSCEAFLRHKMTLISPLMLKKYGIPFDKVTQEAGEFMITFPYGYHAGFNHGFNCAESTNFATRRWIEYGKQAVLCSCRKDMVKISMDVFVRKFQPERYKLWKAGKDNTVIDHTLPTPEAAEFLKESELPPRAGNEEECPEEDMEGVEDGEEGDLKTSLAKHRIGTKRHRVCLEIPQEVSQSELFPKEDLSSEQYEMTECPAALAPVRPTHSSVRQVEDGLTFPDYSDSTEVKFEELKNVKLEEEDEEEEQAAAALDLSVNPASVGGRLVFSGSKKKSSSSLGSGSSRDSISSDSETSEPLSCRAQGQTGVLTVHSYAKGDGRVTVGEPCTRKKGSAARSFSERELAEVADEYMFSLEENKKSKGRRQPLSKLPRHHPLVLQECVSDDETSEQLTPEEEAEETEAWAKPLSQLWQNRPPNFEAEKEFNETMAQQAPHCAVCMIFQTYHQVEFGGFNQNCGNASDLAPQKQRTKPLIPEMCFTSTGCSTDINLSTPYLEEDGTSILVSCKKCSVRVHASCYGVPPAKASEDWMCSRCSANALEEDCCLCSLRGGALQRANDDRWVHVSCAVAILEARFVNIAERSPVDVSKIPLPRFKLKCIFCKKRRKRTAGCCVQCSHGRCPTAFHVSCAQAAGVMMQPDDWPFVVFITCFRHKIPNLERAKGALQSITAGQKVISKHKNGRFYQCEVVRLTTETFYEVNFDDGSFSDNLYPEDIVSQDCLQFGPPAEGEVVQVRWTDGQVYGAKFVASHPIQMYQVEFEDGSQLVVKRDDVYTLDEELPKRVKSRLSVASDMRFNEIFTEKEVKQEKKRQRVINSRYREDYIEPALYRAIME
HP1b binding inh – HTS for Inhibitors of HP1-beta Chromodomain Interactions with Methylated Histone Tails; AID 540317, 2011; Potency, µM (titrated, usually from 114 µM), without a hit: top-dose activity change, negative = inhibition, most hits filed as inhibitors; 390,000 compounds, 0.56% hits; AlphaScreen HP1-beta / biotin-H3K9me3 peptide binding; Chromobox protein homolog 1 (Homo sapiens), P83916; further: nearly all actives have a fitted effect of over 70% in size
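Compound inhibition of the preformed complex between 50 nM HP1-beta and 50 nM biotinylated H3K9me3 peptide was read by AlphaScreen. Buffer was PBS pH 7.4 with 0.01% Tween-20. Incubations ran 30 min at room temperature, with 10 ug/mL donor/acceptor beads.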
BAZ2B block – qHTS Assay for Inhibitors of BAZ2B | AlphaScreen BAZ2B-H3K14Ac peptide displacement | AID 504333, 2011 | 360,000 compounds, 4.4% hits | Bromodomain adjacent to zinc finger domain protein 2B (Homo sapiens), Q9UIF8 | Potency, µM (top dose mostly 114 µM), for the others: top-dose activity change, negative = inhibition, usual class: inhibitors; further: on the % scale 0 is the no-effect control and ±100 the full control effect; nearly all actives have a fitted effect of over 60% in size
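BAZ2B 50 nM plus b-H3(5-23)K14Ac 50 nM, PBS pH 7.4/0.01% Tween-20, 30 min RT; compound added (max 110 uM), 30 min RT; streptavidin donor/Ni-chelate acceptor beads 10 ug/mL final, 20 min dark; AlphaScreen read.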
The depositor's hits bear a star; ? = inconclusive; . = no result shown; [ ] = another dose, or the depositor's remark. Sampled rows, rich in hits. Any-hit rate of the full collection: about 12%. The call rests on the fitted dose curve; in most records, active means well fitted curve in the direction sought with a large enough effect; inconclusive means small, poorly fitted or top-dose-only effect, or another doubt; inactive means no such curve, though single readings can be large; an effect the other way counts as inactive or inconclusive. Potency means the concentration at half of the fitted maximal effect.

SMILES	G9a block	L3MBTL1 block	Sfp PPTase inh	JMJD2A Tudor inh	HP1b binding inh	BAZ2B block
CCOC(=O)NC(NC(=S)Nc1ccc(OCC)cc1)C(Cl)(Cl)Cl (stereo unspecified)	25%[59 µM]	8%	5%	-6%	-8%	1%
Cc1ccc(C(=O)CSc2nccn2-c2ccccc2)cc1	32µM*	-27%	?	?	?	56µM*
Cc1cc(-c2ccc(Cl)cc2)c(C#N)c(N)n1	27%[59 µM]	.	11%	3%	14%	-5%
S=C(NCc1ccc2[nH]c3c(c2c1)CCCC3)Nc1ccccc1	?	-9%	5%	35µM*	?	32µM*
CCn1c(SC)nnc1-c1c[nH]c2ccccc12	-47%	.	-8%	-11%	26%	-4%
N=C(N)c1ccc(N=Nc2c(O)ccc3c2[nH]c2ccccc23)cc1	.	.	.	56µM*	71µM*	.
COc1ccccc1C1CCN(c2cc(O)ccc2[N+](=O)[O-])CC1	.	-27%	4%	50µM*	?	25µM*
CC(=O)c1cccc(NS(=O)(=O)c2ccc3[nH]c4c(c3c2)CCCCC4)c1	16µM*	.	.	?	-21%	-37%[57.1 µM]
COc1cccc(/C=C2/C(=O)NN(c3ccccc3)C2=O)c1	40µM*	.	?	-19%	-8%	?
CC(=O)Nc1nnc2n1CCS2	14µM*	.	.	22µM*	-8%[57 µM]	-4%
CCn1c(CSc2nnc(-c3ccoc3C)n2C)nc2cc(S(=O)(=O)N(C)C)ccc21	50µM*	-2%	3%	-12%	32%	-8%
COc1ccccc1C(=O)Nc1ccc2c(c1)nc1n2CCN(Cc2ccccc2)C1	16µM*	3%	-7%	-20%	9%	-14%
COC(=O)C1=C(C)N=C2SCCC(=O)N2C1c1cc(Br)ccc1OC (stereo unspecified)	-8%	-6%	11%	-16%	17%	4%
Cc1c(OCc2nn[nH]n2)ccc2c(-c3ccccc3)cc(=O)oc12	50µM*	10%	-9%	-4%	31%	6%
Cc1ccc(NC(=O)CCC(=O)NNS(=O)(=O)c2ccc(Cl)cc2)cc1C	-12%	.	21%	-3%	42%	-11%
COc1ccc(-c2nc(NC(C)=O)sc2-c2ccc(OC)cc2)cc1	?	-21%	9%	-24%	46%	-20%
CC(=O)Nc1ccc(S(=O)(=O)NNC(=O)c2ccc3c(c2)OCO3)cc1	76%[12.7 µM]	.	10%	11µM*	24%	16%
O=C(CSc1nc(=O)n(Cc2ccco2)c2c1CCC2)Nc1cccc(F)c1	1%[59 µM]	.	.	-25%	5%	-16%
NC(=O)c1ccsc1NC(=O)CCS(=O)(=O)c1ccccc1	5%[12.7 µM]	-5%	11%	-11%	25%	-21%
Cc1cccc(Cn2c(=O)n3nc(-c4ccccc4)nc3c3ccccc32)c1	-3%[59 µM]	.	.	9%	42%	4%
Cc1ccccc1Cn1c(SCc2ccc(C(=O)NC3CCCCC3)cc2)nc2ccncc21	?	.	.	-24%	24%	-2%
COc1ccc(S(=O)(=O)NCC(c2ccc(N(C)C)cc2)N2CCc3ccccc32)cc1F (stereo unspecified)	-23%[12.7 µM]	.	.	20µM*	?	11µM*
CCOc1ccccc1Nc1nc(N)nc(CN(C)C2CCCCC2)n1	-10%[59 µM]	?	-9%	50µM*	37%	18µM*
CCOC(=O)C1=C(C)NC(C)=C(C(=O)OCC)C1C	31%	14%	13%	2%	43%	-1%
O=c1[nH]c(-c2ccccn2)nc(C(F)(F)F)c1Br	14%	?	?	18µM*	1%	28µM*
SMILES	G9a block	L3MBTL1 block	Sfp PPTase inh	JMJD2A Tudor inh	HP1b binding inh	BAZ2B block
Cc1cccc(NC2=C(C#N)C(=O)NC3(CCCC3)S2)c1	?	-4%	18µM*	-3%	46%	-18%
CCOC(CNCc1cc(C)c2[nH]c3ccccc3c2c1C)OCC	.	.	.	-16%	0%	.
Cc1ccc(C(=O)Nc2nnc(CC(=O)N/N=C/c3ccncc3)s2)cc1	35µM*	?	-24%	?	23%	?
COc1cc(/C=N\Nc2nncn2N)ccc1OC(C)=O	71µM*	.	-25%	-8%	41%	-15%
Cc1noc(C)c1-c1nc(NCc2cccs2)c2ccccc2n1	-46%[0.501 µM]	.	71µM*	.	.	.
Oc1ccc(-c2nccc(-c3ccc(F)cc3)n2)cc1	?	.	-14%	-11%	2%	?
Cc1ccc(-c2cc(C(=O)Nc3cccc(S(=O)(=O)N(C)C)c3)c3ccccc3n2)o1	8.9µM*	.	50µM*	?	0%	3%
COC(=O)[C@H](CC(C)C)NC(=O)Nc1ccc(S(N)(=O)=O)cc1	1%	-9%	79µM*	-15%	19%	30%
COc1ccc(-c2c3c(=O)n(C)c(=O)n(C)c3c3n2-c2ccccc2NC3c2ccc(O)cc2O)cc1 (stereo unspecified)	7%[59 µM]	.	.	5%	36%	8%
COc1ccc(OC)c(S(=O)(=O)N2CCC(C(=O)NC3CCCC3)CC2)c1	-9%	.	13%	6%	39%	-1%
O=C(/C=C/c1ccccc1)c1ccc(O)cc1O	-24%[2.33 µM]	.	-13%	.	.	.
O=C(Nc1ccccc1Oc1ccccc1)c1cc([N+](=O)[O-])ccc1Cl	?	-9%	-4%	?	-20%	?
N#Cc1cnn2ccc(-c3ccc4c(c3)CCC4)nc12	29%	?	16%	13%	68%	15%
Cc1ccc(NC(=O)CC2OC(=O)c3ccccc32)cc1S(=O)(=O)N1CCCCCC1 (stereo unspecified)	?	-4%	.	-16%	27%	0%
CCOC(=O)c1c(C)[nH]c(C(=O)OC(C)C(=O)NC2CCCCC2C)c1C (stereo unspecified)	-24%[59 µM]	2%	.	-11%	16%	-4%
COc1ccc(C2Nc3ccccc3C(=O)N2Cc2ccco2)cc1CN1C(=O)c2ccccc2C1=O (stereo unspecified)	-10%[59 µM]	-19%	?	?	-20%	-28%
CN(CCCOc1ccccc1F)Cc1ccccc1	7.9µM*	?	-8%	20µM*	?	56µM*
O=C1C(=O)c2ccccc2C([O-])=C1[n+]1ccccc1	-44%	0%	7%	-4%	20%	-10%
CCc1ccc2oc(=O)cc(CN3CCN(Cc4ccccc4)CC3)c2c1	45µM*	.	3%	-22%	51%	-5%
